Source: PubChem BioAssay AID1578 (Sanford-Burnham Center for Chemical Genomics, 2009)
Values joined by “and” are separate entries in the source; they are usually repeats but may differ in a detail not shown here. Equal values may be shown once. About 3,000 (1%) of roughly 290,000 compounds were called active. No stated cut-off is given here; in the data, active means inhibition mostly above about 36% (no sharp cut-off); inactive means mostly below about 34%. What follows is part of a selection rich in actives, with near analogues and random picks from the rest.

Assay: inhibition of NOD1-driven NF-kB reporter – cell-based, luminescence, uHTS, primary screen (AID 1578);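 further: HEK-293T reporter cells stimulated with the NOD1 agonist gamma-tri-DAP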
Conditions: NOD1-driven NF-kB luciferase reporter cells, at 4 µM, stronger effect = higher value
For `Cc1c(N=Nc2c(O)n(-c3ccc(Br)cc3)c(=O)[nH]c2=O)c(=O)n(-c2ccccc2)n1C`, the inhibition was -1.1% (inactive). In the case of `CCCC(C)n1[nH]c(=O)c2c1NC(=O)CSC2c1ccccc1` (configuration not stated), the inhibition is reported as -4.2% (inactive). With `Fc1cccc(CN2CCN(c3ccc(Cl)cc3)CC2)c1` the inhibition was -10.4% (inactive). With `O=[N+]([O-])c1ccc(NC2CCCC2)c2ccncc12` the inhibition was 40.7% (inactive). For `C=C(CO)CC1CC(O)[C@]2(C)OC3CC4OC5C[C@]6(C)O[C@]7(C)CCC8OC9C[C@]%10(C)OC%11C(C)=CC(=O)OC%11CC%10OC9C[C@@H](C)C8OC7CC6O[C@]5(C)C/C=C\C4OC3CC2O1` (some centres not stated), the inhibition was -6.2% (inactive). For `CN1CCN(/N=C/c2c[nH]c3ccccc23)CC1`, the inhibition was -2.1% (inactive). For `CC12CC[C@H]3[C@@H](CCC4(O)C[C@H](O)CCC34/C=N/NC(=O)Cc3ccccc3)C1(O)CCC2C1=CC(=O)OC1` (some centres not stated), the inhibition was -7% (inactive). In the case of `COc1cccc(Oc2coc3cc(OC(=O)N(C)C)ccc3c2=O)c1`, the inhibition is reported as 6.2% (inactive). With `CC(C)c1oc(=O)cc2c1[C@@H](O)[C@H]1OC(=O)[C@@]3(C)CC[C@@H](O)[C@@]2(C)C13` (some centres not stated) the inhibition was -5.4% (inactive). For `CC(C)c1ccc(N2C(=O)NC(=O)/C(=C\C=C\c3ccco3)C2=O)cc1`, the inhibition was 78.9% (active). With `CCCCCn1c(=O)c(C(=O)Nc2ccccc2)c(O)c2ccccc21` the inhibition was -20.5% (inactive). With `O=C(CN1CC(c2ccccc2)CC1=O)Nc1ccc(F)cc1` (configuration not stated) the inhibition was -14.5% (inactive). In the case of `O=C(COc1ccccc1)NCCc1cnc[nH]1`, the inhibition is reported as 3.5% (inactive). For `O=C(Nc1ccc(Cl)cc1C(=O)c1ccccc1)c1ccc(Br)o1`, the inhibition was 37.5% (inactive). In the case of `COc1ccc(CCC(=O)N2C[C@H]3C[C@@H](C2)c2cccc(=O)n2C3)cc1`, the inhibition is reported as 53.1% (active). With `CCCCn1c(O)c(C(C)=NCCCn2ccnc2)c(=O)[nH]c1=O` the inhibition was -5.8% (inactive). For `COc1cc2c(cc1OC)-c1c(OC)c(OC)c(OC)c3ccnc(c13)C2=O`, the inhibition was 25.5% (inactive). With `Cc1ccc(N2C(=O)NC(=O)/C(=C\C=C\c3ccco3)C2=O)cc1C` the inhibition was 48.7% (inactive). For `O=C(Cc1ccccc1)N1CCN(Cc2cccc(Br)c2)CC1`, the inhibition was 0.2% (inactive). With `CCOC(=O)CCN=Cc1c(O)n(-c2ccc(Br)cc2)c(=O)[nH]c1=O` the inhibition was -27.1% (inactive). In the case of `CCOc1ccccc1Oc1coc2cc(OC(=O)N(C)C)ccc2c1=O`, the inhibition is reported as 0.4% (inactive). In the case of `O=[N+]([O-])c1ccc(N2CCCNCC2)c2ncccc12`, the inhibition is reported as -0.2% (inactive). With `O=C(c1ccco1)c1cn(Cc2ccccc2Cl)c2ccccc12` the inhibition was 19.5% (inactive). For `Cc1ccsc1C(=O)C1CCCN(Cc2ccc(O)cc2)C1` (configuration not stated), the inhibition was -32.6% (inactive). In the case of `CC(C)C(=O)Nc1nnc(CCN(CCc2nnc(NC(=O)C(C)C)s2)[N+](=O)[O-])s1`, the inhibition is reported as 0.8% (inactive). With `CC1CCC[C@H](O)CCCCCc2cc(O)cc(O)c2C(=O)O1` (some centres not stated) the inhibition was -20.3% (inactive) and 0.8% (inactive). In the case of `CC12CC[C@H]3[C@@H](CCC4(O)C[C@H](O)CCC34/C=N/NC(=O)c3ccccc3F)C1(O)CCC2C1=CC(=O)OC1` (some centres not stated), the inhibition is reported as -9.8% (inactive). For `C[C@H]1O[C@@H](OC2CC[C@]3(C=O)[C@H]4CC[C@]5(C)[C@@H](C6=CC(=O)OC6)CC[C@]5(O)[C@@H]4CC[C@]3(O)C2)CC2OC(C)(C)OC21` (some centres not stated), the inhibition was 89.2% (active). For `CC(C)=CCc1c(O)cc2c(c1O)C(=O)CC(c1ccc(O)cc1)O2` (configuration not stated), the inhibition was 5.8% (inactive). For `CCCCCn1c(=O)c(C(=O)Nc2cccc(C)c2)c(O)c2ccccc21`, the inhibition was -15.2% (inactive). With `CCOc1nc(NC(C)C)nc(N2CC3CC(C2)c2cccc(=O)n2C3)n1` (configuration not stated) the inhibition was -38.6% (inactive). In the case of `Cc1c(-c2cccc(Cl)c2)nc2ccccc2c1C(=O)N1CCC2(CC1)OCCO2`, the inhibition is reported as -11.2% (inactive). In the case of `O=[N+]([O-])c1ccc(NC2CCN(Cc3ccccc3)CC2)c2ccncc12`, the inhibition is reported as -6.9% (inactive). In the case of `Cc1ccc(N2CCN(CCc3ccccc3)CC2)cc1`, the inhibition is reported as 10.7% (inactive). In the case of `C[C@H]1O[C@@H](O[C@H]2[C@@H](O)C[C@H](O[C@H]3[C@@H](O)C[C@H](O[C@H]4CC[C@@]5(C)[C@H](CC[C@@H]6[C@@H]5CC[C@]5(C)[C@@H](C7=CC(=O)OC7)CC[C@]65O)C4)O[C@@H]3C)O[C@@H]2C)C[C@H](O)[C@@H]1O`, the inhibition is reported as 105% (active). With `CCn1c(O)c(/C=N/NC(=O)c2ccncc2)c(=O)[nH]c1=S` the inhibition was 2.7% (inactive). With `O=C(CCc1ccc(O)cc1)N1C[C@H]2C[C@@H](C1)c1cccc(=O)n1C2` the inhibition was 9.1% (inactive). For `O=c1cccc2n1CC1CC2CN(Cc2c(Cl)cccc2Cl)C1` (configuration not stated), the inhibition was 14% (inactive). For `CCCCCn1c(=O)c(C(=O)Nc2ccncc2)c(O)c2ccccc21`, the inhibition was 69.7% (active). With `COc1cc(CC2C(=O)N(C)C(=O)N(C)C2=O)ccc1OCc1ccccc1` the inhibition was -15.9% (inactive). In the case of `Cc1cccnc1-n1c(-c2ccccc2)nc2ccccc2c1=O`, the inhibition is reported as -2.5% (inactive). With `O=c1cccc2n1CC1CC2CN(Cc2c(F)cccc2Cl)C1` (configuration not stated) the inhibition was -7.2% (inactive). In the case of `COC(=O)c1ccccc1NC(=O)N1C[C@@H]2C[C@@H](C1)c1cccc(=O)n1C2`, the inhibition is reported as -15.8% (inactive). In the case of `Cc1ccsc1C(=O)C1CCCN(Cc2cnc(N3CCOCC3)s2)C1` (configuration not stated), the inhibition is reported as 46.6% (active). In the case of `CN1CC(C(=O)c2ccc(Cl)cc2)C(c2ccccc2F)C1` (configuration not stated), the inhibition is reported as -15.7% (inactive). With `Cc1ccsc1C(=O)C1CCCN(Cc2sc(N(C)C)nc2Cl)C1` (configuration not stated) the inhibition was 60.9% (active). For `CCC(=NCCCn1ccnc1)c1c(O)n(-c2ccc(OC)cc2)c(=O)[nH]c1=O`, the inhibition was -8.6% (inactive). With `Cc1ccc(-n2c(O)c(/C=N/N3CCCCCC3)c(=O)[nH]c2=O)cc1C` the inhibition was 1.1% (inactive). In the case of `CC/C(=N\NC(=O)c1ccccc1)c1c(O)n(Cc2ccccc2)c(=O)[nH]c1=O`, the inhibition is reported as 12.5% (inactive). With `O=[N+]([O-])c1ccc(-[n+]2c(-c3ccccc3)cc(-c3ccccc3)cc2-c2ccccc2)cc1` the inhibition was -8.8% (inactive). In the case of `O=C(C1CCCN(S(=O)(=O)c2cccc3nsnc23)C1)N1CCC2(CC1)OCCO2` (configuration not stated), the inhibition is reported as -9.3% (inactive). In the case of `COc1ccc(OC)c(NP(=O)(Oc2ccccc2)Oc2ccccc2)c1`, the inhibition is reported as -6.6% (inactive). With `CC(C)Oc1ccc(CCN)cc1Cl` the inhibition was -19.6% (inactive). With `c1ccc2c(c1)CNc1ccccc1O2` the inhibition was -9% (inactive). For `O=c1cccc2n1CC1CC2CN(Cc2cccc(Cl)c2Cl)C1` (configuration not stated), the inhibition was 63.8% (active). With `C=C(CC1CC(O)[C@]2(C)OC3CC4OC5C[C@]6(C)O[C@]7(C)CCC8OC9C[C@]%10(C)OC%11C(C)=CC(=O)OC%11CC%10OC9C[C@@H](C)C8OC7CC6O[C@]5(C)C/C=C\C4OC3CC2O1)C(=O)O` (some centres not stated) the inhibition was -18.2% (inactive). For `O=C(Nc1ccncc1)c1cccn(Cc2ccccc2)c1=O`, the inhibition was 33.5% (active).
